{"source": "PubChem BioAssay AID1851", "about": "(National Center for Advancing Translational Sciences (NCATS), 2009)", "note": "Screen size: about 16,000 compounds; about 5,700 (36%) were called active. Roughly 24% stayed inconclusive and do not appear here. The list shows a part of the results. Unmarked numbers belong to inactive results. Calls follow the shape of the dose curve; as a rule, active = well fitted curve in the direction sought with a large enough effect; inconclusive = small, poorly fitted or top-dose-only effect, or effect the other way; inactive = no such curve, though single readings can be large or run the other way. % is scaled to controls: 0 for no effect and ±100 for the full control effect.", "data": [{"molecular_target": "Cytochrome P450 1A2 (Homo sapiens) (UniProt P05177)", "sequence (P05177 whole entry, looked up)": "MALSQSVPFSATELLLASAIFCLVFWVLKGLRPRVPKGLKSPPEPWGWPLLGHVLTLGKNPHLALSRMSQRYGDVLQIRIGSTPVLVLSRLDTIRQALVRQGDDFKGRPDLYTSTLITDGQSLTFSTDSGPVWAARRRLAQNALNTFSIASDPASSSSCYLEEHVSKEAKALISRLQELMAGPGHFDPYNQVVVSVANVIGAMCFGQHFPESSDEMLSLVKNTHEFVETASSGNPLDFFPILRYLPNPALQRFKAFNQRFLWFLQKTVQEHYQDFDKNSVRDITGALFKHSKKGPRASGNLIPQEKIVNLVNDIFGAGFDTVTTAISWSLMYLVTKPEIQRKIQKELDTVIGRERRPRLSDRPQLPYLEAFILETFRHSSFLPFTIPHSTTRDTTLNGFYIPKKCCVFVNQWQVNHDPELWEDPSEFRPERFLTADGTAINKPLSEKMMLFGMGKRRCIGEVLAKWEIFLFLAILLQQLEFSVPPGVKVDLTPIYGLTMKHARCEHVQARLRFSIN", "assay": "Cytochrome panel assay with activity outcomes", "settings": "recombinant CYP, pro-luciferin dealkylation, luminescence, p450-cyp1a2; series mostly up to 57.1 µM", "values": [{"smiles": "COCCNc1ccnc(-c2ccccc2CN(C)C)n1", "AC50": "5010 nM (active)"}, {"smiles": "O=C(c1csnn1)N1CCC2(CCCN(c3ccc(-c4ccccc4)cc3)C2)CC1", "AC50": "inactive"}, {"smiles": "CN(C)CCCO[C@H]1[C@@H]2OC(C)(C)O[C@@H]2O[C@@H]1[C@H](O)CO", "AC50": "inactive"}, {"smiles": "O=S(=O)(c1ccccc1)N1CCC[C@@]2(CCN(c3ccncc3)C2)C1", "AC50": "inactive"}, {"smiles": "COC(=O)[C@@H]1O[C@@H](c2c(OC)c(OC)c(C)c(OC)c2OC)[C@H](C)[C@@H](O)[C@@H]1C", "activity, negative = inhibition": "-4.49% [at 11.4 µM]"}, {"smiles": "CCOC(=O)Oc1c(OC)cc(C(=O)O[C@H]2C[C@H]3CN4CCc5c([nH]c6cc(OC)ccc56)[C@@H]4C[C@H]3[C@@H](C(=O)OC)[C@@H]2OC)cc1OC", "activity, negative = inhibition": "-4.49% [at 25.6 µM]"}, {"smiles": "COc1ccc(C(=O)CN2C(=O)NC(C)(c3ccccc3)C2=O)cc1OC", "note": "(stereo unspecified)", "AC50": "inactive"}, {"smiles": "O=C(CSCc1ccc(Cl)cc1)Nc1ccc2c(c1)OCCO2", "AC50": "17800 nM (active)"}, {"smiles": "CCOC(=S)NC(=O)c1sc2ccccc2c1Cl", "AC50": "1580 nM (active)"}, {"smiles": "O=[N+]([O-])c1ccc(N2CCCCC2)c(Cl)c1N1CCCCC1", "AC50": "2000 nM (active)"}, {"smiles": "CCOc1ccc(/C=C/C(=O)Nc2ccc(OC)cc2[N+](=O)[O-])cc1", "AC50": "inactive"}, {"smiles": "CC(C)c1ccc(CNc2cc(N3CCCC3)ccc2[N+](=O)[O-])cc1", "AC50": "3160 nM (active)"}, {"smiles": "C/C(=N\\NC(=O)CSCc1ccc(Cl)cc1)c1ccc2c(c1)OCCO2", "AC50": "7940 nM (active)"}, {"smiles": "CN(Cc1ccco1)c1ccnc(-c2cccc(NS(C)(=O)=O)c2)n1", "AC50": "1260 nM (active)"}, {"smiles": "CC(=O)NN1C(=O)c2ccc(Oc3cccc([N+](=O)[O-])c3)cc2C1=O", "AC50": "inactive"}, {"smiles": "CS(=O)(=O)N1CCN(c2ccc([N+](=O)[O-])c(NCc3ccccc3)c2)CC1", "AC50": "12600 nM (active)"}, {"smiles": "COC(=O)[C@@]1(Cc2ccc(F)cc2)[C@H]2c3cc(C(=O)N4CCCC4)n(Cc4ccc(C)c(F)c4F)c3C[C@H]2CN1C(=O)c1ccccc1", "AC50": "inactive"}, {"smiles": "CN(C)CC[C@H](c1ccc(Cl)cc1)c1ccccn1", "AC50": "inactive"}, {"smiles": "CN(C)c1ccnc(-c2cccc(NS(C)(=O)=O)c2)n1", "AC50": "1580 nM (active)"}, {"smiles": "Cc1ccc(C(=O)N2CCN(c3cc(=O)[nH]nc3-c3ccccc3)CC2)cc1", "AC50": "inactive"}, {"smiles": "CCOC(=O)c1c(NC(C)=O)sc2c(OC)cccc12", "AC50": "316 nM (active)"}, {"smiles": "O=[N+]([O-])c1ccc(N2CCCC2)cc1N1CCCC1", "AC50": "316 nM (active)"}, {"smiles": "O=[N+]([O-])c1cc(F)c(N2CCOCC2)cc1N1CCCCC1", "AC50": "1260 nM (active)"}, {"smiles": "Cc1ccc(NC(=O)c2cc([N+](=O)[O-])ccc2NCc2cccnc2)cc1Cl", "AC50": "126 nM (active)"}, {"smiles": "CC12CCC(C(=O)Nc3cccc4ccccc34)(C1Br)C2(C)C", "note": "(stereo unspecified)", "AC50": "22400 nM (active)"}, {"smiles": "Cc1nn(Cc2c(F)c(F)c(F)c(F)c2F)c(C)c1NC(=O)c1c(-c2ccccc2)nn(-c2ccccc2)c1C", "AC50": "inactive"}, {"smiles": "Cc1nn(C(C)C(=O)N2CCc3ccccc32)c(C)c1[N+](=O)[O-]", "note": "(stereo unspecified)", "AC50": "inactive"}, {"smiles": "COC(=O)c1ccc(C(=O)OC)c(NC(=O)CSCc2ccc(Br)cc2)c1", "AC50": "891 nM (active)"}, {"smiles": "Nc1ccccc1S(N)(=O)=O", "AC50": "inactive"}, {"smiles": "O=C(NC(=S)N(CCCCO)C1CCCCC1)c1sc2ccccc2c1Cl", "AC50": "1260 nM (active)"}, {"smiles": "CCCCSCc1nc2nc(Cl)c(Cl)nc2[nH]1", "AC50": "3160 nM (active)"}, {"smiles": "N#Cc1c[nH]n2c(=O)c3c(nc12)CCCC3", "AC50": "inactive"}, {"smiles": "Cc1ccc(OCC(=O)Nc2ccc(S(=O)(=O)Nc3onc(C)c3C)cc2)cc1", "AC50": "inactive"}, {"smiles": "O=[N+]([O-])c1ccc(N2CCCC2)cc1NCc1ccccc1", "AC50": "794 nM (active)"}, {"smiles": "COCCNc1ccnc(-c2ccccc2C)n1", "AC50": "12600 nM (active)"}, {"smiles": "CCCCOC(=S)NC(=O)c1sc2ccccc2c1Cl", "AC50": "2000 nM (active)"}, {"smiles": "CCCCn1c(SCC(=O)N2CCCC2)nc2c1c(=O)n(C)c(=O)n2C", "AC50": "inactive"}, {"smiles": "O=C(NCC1CCCO1)c1ccc(CS(=O)(=O)Cc2ccc(F)cc2)o1", "note": "(stereo unspecified)", "AC50": "inactive"}, {"smiles": "COc1ccccc1CNc1ncnc2ccc(-c3ccccc3OC)cc12", "AC50": "1000 nM (active)"}, {"smiles": "CN(N=O)C(=O)N[C@H]1[C@@H](O)[C@H](O)[C@H](CO)O[C@@H]1O", "AC50": "inactive"}, {"smiles": "CCOc1cc(C2NN=C(c3ccccc3)S2)ccc1OCc1ccccc1Cl", "note": "(stereo unspecified)", "AC50": "3160 nM (active)"}, {"smiles": "CNc1ncnc2c1ncn2[C@H]1C[C@@H](OP(=O)(O)O)[C@H](COP(=O)(O)O)O1", "AC50": "inactive"}, {"smiles": "Oc1cc(CN2COc3ccccc32)c(O)cc1CNC1CCCCC1", "activity, negative = inhibition": "-14.2% [at 11.4 µM]"}, {"smiles": "CC(C)NC(=O)N1CCC2(CC1)CCN(C(=O)c1ccco1)CC2", "AC50": "inactive"}, {"smiles": "CO[C@@H]1CC[C@@]2(C)[C@@H](CC[C@@]3(C)[C@H]2CC=C2[C@H]4CC(C)(C)[C@H](O)[C@@H](OC(C)=O)[C@]4(CO)[C@H](O)C[C@]23C)[C@@]1(C)CO", "note": "(tested in a mixture with another compound)", "AC50": "inactive"}, {"smiles": "O=C(CSCc1ccc(Cl)cc1)Nc1nccs1", "AC50": "178 nM (active)"}, {"smiles": "COc1ccc(CNc2ncnc3ccc(-c4ccccc4OC)cc23)c(OC)c1", "AC50": "3160 nM (active)"}, {"smiles": "C/C(CCN1CCc2nc(-c3ccccc3)c(-c3ccccc3)cc2C1)=N\\O[C@@H](C)c1cn([C@@H]2COC[C@@H]2O)nn1", "activity, negative = inhibition": "-3.92% [at 11.4 µM]"}, {"smiles": "C/C(=N/O)[C@@H]1C[C@H](CC(=O)O)C1(C)C", "activity, negative = inhibition": "-2.9% [at 11.4 µM]"}, {"smiles": "Cc1nn(C(C)C(=O)Nc2sc3c(c2C#N)CCCC3)c(C)c1[N+](=O)[O-]", "note": "(stereo unspecified)", "AC50": "3550 nM (active)"}, {"smiles": "O=[N+]([O-])c1cccnc1N1CCCCC1", "AC50": "5010 nM (active)"}, {"smiles": "Cc1ccc(C)c(C(=O)CN2C(=O)c3ccccc3S2(=O)=O)c1", "AC50": "inactive"}, {"smiles": "COc1cc(/C=N\\NC(=O)C2C(=O)NCC2c2ccccc2)cc(OC)c1O", "note": "(stereo unspecified)", "AC50": "inactive"}, {"smiles": "N#Cc1ccc(Oc2nc(C(N)=O)cc(-c3ccccc3)n2)cc1", "AC50": "2000 nM (active)"}, {"smiles": "O=C(NCCOC(=O)c1ccc(C(=O)OCCNC(=O)c2cccnc2)s1)c1cccnc1", "AC50": "inactive"}, {"smiles": "CC1(C)O[C@@H]2C[C@H]3[C@H]4C[C@H](F)C5=CC(=O)CC[C@]5(C)[C@@H]4[C@H](O)C[C@]3(C)[C@]2(C(=O)CO)O1", "AC50": "inactive"}, {"smiles": "Cc1cccc(NC(=O)C23CCC(C)(C2Br)C3(C)C)c1", "note": "(stereo unspecified)", "AC50": "15800 nM (active)"}, {"smiles": "O=C1CC[C@H](NC(=O)c2ccccc2)C(=O)N1", "activity, negative = inhibition": "-20.9% [at 11.4 µM]"}, {"smiles": "O=C(Nc1ccc(-c2cc3ccccc3oc2=O)c(Cl)c1)c1cccnc1", "AC50": "inactive"}, {"smiles": "CCn1cnc2sc(C(=O)N3CCN(c4ccc(OC)cc4)CC3)c(C)c2c1=O", "AC50": "inactive"}, {"smiles": "COc1ccc(S(=O)(=O)N(CCc2ccccc2)CC(=O)N2CCOCC2)cc1", "AC50": "inactive"}]}]}
